Experimental data: PubChem BioAssay
Active and inactive are the calls of the source.

Legend:
[1] = test system: PRMT1 (protein arginine N-methyltransferase 1); experiment: small molecules binding arginine methyltransferase PRMT1 – biochemical, small-molecule microarray, 635 nm fluorescence, primary screen (AID 1088); conditions: higher = more signal;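 also: binding of Prmt1 protein to compounds spotted on small-molecule microarray slides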
[2] = growth effects on S. cerevisiae YJM789 – YJM789 clinical isolate, OD600, 24 h, basal, primary screen (AID 1089); conditions: higher = more signal, called active from +8 up or from −8 down;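 also: growth of clinical yeast isolate S. cerevisiae YJM 789 seeded 1000 cells per well; test concentration not given here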
[3] = S. pombe growth modifiers, basal conditions – strain 972, OD600, 24 h, no modulator, primary screen (AID 1090);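 also: basal condition with compound alone and no growth modifier present; test concentration not given here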; conditions: S. pombe 972 growth, higher = more signal, called active from +8 up or from −8 down
[4] = budding yeast growth modifiers under rapamycin – strain BY4716, OD600, 96 h, primary screen (AID 1091); also: test concentration not given here; conditions: S. cerevisiae BY4716 + rapamycin, higher = more signal, called active from +8 up or from −8 down
[5] = biological target: Torsin-1A-interacting protein 2 (Homo sapiens) (UniProt Q8NFQ8); experiment: small molecules binding lysate-expressed LULL1 – cell lysate, human LULL1 lysate, 635/667 nm fluorescence, primary screen (AID 1092); conditions: small-molecule microarray, hLULL1 lysate binding, 635 nm fluorescence; higher = more signal;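 also: probe is lysate of COS7 cells overexpressing human LULL1; score merges per-feature 667 nm fluorescence with signal-to-noise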
[6] = optical density change of DRC41 E. coli – strain DRC41, OD650, 24 h, E. coli filamentation project, primary screen (AID 1093);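 also: MC1000 strain lacking acrAB efflux and sulA so SOS filamentation is blocked; test concentration not given here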; conditions: E. coli DRC41 growth, higher = more signal, called active from +8 up or from −8 down
[7] = probe aLefty2 binding to arrayed compounds – biochemical, biotinylated probe, 635/667 nm fluorescence, primary screen (AID 1094); conditions: small-molecule microarray, higher = more signal;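 also: score merges spot fluorescence near 667 nm with spot signal-to-noise ratio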
[8] = test system: Noggin (protein binding on small-molecule microarray); experiment: small molecules binding Noggin protein – biochemical, 635/667 nm fluorescence, primary screen (AID 1095); conditions: 635 nm fluorescence, higher = more signal;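 also: score merges 667 nm feature fluorescence with signal to noise over triplicate slides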
[9] = biological target: Neurogenic locus notch homolog protein 3 (Homo sapiens) (UniProt Q9UM47); experiment: small molecules binding NOTCH3 protein – biochemical, 635/667 nm fluorescence, primary screen (AID 1096); conditions: small-molecule microarray, 635 nm fluorescence, higher = more signal
[10] = probe aEGFR binding to arrayed compounds – biochemical, biotinylated probe, 635/667 nm fluorescence, primary screen (AID 1097); conditions: small-molecule microarray, higher = more signal;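 also: probe is a biotinylated anti-EGFR antibody binding compounds printed on slides; score combines fluorescence near 667 nm and signal to noise of each spot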

Chain of Neurogenic locus notch homolog protein 3 (Homo sapiens) (Q9UM47 whole entry, looked up): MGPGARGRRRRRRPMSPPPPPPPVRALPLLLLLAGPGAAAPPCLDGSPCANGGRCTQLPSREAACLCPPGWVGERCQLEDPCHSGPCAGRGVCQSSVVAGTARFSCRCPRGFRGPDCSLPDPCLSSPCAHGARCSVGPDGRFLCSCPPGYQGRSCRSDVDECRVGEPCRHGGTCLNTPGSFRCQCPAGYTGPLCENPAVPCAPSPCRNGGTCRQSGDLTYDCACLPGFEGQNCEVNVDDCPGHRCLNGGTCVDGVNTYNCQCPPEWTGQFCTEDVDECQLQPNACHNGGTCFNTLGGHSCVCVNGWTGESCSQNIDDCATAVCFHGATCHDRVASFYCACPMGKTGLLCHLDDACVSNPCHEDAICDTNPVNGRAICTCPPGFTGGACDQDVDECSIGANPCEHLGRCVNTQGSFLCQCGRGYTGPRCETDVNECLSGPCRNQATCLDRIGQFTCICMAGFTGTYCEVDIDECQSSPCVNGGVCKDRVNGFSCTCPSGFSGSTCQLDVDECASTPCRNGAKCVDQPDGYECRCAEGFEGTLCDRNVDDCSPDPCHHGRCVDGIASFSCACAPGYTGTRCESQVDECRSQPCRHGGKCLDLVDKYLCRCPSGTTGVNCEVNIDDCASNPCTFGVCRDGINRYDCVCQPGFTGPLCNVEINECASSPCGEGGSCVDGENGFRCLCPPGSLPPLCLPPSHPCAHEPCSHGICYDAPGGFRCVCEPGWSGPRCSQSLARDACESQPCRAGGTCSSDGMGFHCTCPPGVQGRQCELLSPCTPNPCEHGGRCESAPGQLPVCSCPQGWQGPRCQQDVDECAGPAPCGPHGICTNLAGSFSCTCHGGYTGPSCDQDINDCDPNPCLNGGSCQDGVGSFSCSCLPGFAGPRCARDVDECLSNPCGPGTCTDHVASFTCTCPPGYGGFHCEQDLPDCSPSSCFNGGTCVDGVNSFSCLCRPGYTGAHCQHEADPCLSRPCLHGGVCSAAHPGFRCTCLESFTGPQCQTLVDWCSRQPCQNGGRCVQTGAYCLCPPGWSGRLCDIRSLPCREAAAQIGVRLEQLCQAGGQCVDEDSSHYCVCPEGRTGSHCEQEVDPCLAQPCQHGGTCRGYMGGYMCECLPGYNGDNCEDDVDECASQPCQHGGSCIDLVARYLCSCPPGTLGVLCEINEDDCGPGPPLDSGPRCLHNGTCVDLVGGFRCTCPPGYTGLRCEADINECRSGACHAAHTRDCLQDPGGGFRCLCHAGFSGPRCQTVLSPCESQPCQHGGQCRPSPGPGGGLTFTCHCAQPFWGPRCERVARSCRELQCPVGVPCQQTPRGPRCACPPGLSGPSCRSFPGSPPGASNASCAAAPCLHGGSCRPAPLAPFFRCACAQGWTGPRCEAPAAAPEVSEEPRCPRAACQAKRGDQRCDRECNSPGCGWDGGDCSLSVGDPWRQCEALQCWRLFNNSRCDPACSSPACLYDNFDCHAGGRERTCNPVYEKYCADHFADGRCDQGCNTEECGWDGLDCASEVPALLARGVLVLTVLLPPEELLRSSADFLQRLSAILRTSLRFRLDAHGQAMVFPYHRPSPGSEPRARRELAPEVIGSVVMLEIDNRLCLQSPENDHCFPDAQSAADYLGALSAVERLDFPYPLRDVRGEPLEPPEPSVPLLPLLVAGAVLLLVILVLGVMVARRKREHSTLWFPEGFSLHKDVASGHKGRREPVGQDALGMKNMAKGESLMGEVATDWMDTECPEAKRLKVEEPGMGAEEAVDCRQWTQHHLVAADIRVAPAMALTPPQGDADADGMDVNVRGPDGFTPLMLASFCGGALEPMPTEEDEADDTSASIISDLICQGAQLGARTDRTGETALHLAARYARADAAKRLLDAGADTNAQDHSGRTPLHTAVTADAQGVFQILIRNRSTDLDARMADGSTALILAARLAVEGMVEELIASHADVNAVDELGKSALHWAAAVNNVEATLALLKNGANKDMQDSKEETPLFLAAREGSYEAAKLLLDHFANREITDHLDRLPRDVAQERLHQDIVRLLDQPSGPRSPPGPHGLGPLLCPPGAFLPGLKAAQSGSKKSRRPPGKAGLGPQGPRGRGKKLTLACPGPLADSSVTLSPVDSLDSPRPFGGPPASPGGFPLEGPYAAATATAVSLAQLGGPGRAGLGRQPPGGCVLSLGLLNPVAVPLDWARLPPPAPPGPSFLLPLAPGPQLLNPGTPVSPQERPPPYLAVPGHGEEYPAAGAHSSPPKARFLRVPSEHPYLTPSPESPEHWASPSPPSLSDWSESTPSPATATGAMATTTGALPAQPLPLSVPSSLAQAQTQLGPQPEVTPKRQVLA
Chain of Torsin-1A-interacting protein 2 (Homo sapiens) (Q8NFQ8 whole entry, looked up): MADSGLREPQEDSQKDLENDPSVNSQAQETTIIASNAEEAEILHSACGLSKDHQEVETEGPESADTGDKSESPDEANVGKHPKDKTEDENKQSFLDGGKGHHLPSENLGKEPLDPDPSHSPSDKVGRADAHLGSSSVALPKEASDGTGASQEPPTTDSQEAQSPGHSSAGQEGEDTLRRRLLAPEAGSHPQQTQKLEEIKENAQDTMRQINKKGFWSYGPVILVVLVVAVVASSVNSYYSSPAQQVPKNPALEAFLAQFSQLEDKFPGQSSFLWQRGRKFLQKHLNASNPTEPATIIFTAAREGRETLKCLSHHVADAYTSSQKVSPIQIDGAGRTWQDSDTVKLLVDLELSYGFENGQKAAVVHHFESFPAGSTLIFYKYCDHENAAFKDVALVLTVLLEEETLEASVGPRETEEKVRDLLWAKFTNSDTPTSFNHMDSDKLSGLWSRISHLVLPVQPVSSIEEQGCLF

Row | SMILES | composite z-score [1] | z-score [2] | z-score [3] | z-score [4] | composite z-score [5] | z-score [6] | composite z-score [7] | composite z-score [8] | composite z-score [9] | composite z-score [10]
1 | C=CCOC(=O)[C@H]1[C@@H]2C(=O)O[C@@H](c3ccccc3)[C@@H](c3ccccc3)N2[C@@H](c2ccc(OCCOC(=O)[C@H]3C[C@H]4C(=O)N[C@@H](CCCC[N+](C)(C)C)C(=O)N4[C@H]3c3ccc(O)cc3)cc2)[C@]12C(=O)Nc1ccccc12 | -0.146 | -0.193 (inactive) | -2.55 (inactive) | -1.05 (inactive) | 1.68 | -0.405 (inactive) | 0.126 | 1.08 | 0.321 | -0.194
2 | CN1C(=O)C2C=CC(C(O)c3ccccc3)N(NC(=O)OC(C)(C)C)C2C1=O (stereo not given) | 0.408 | 0.382 (inactive) | 1.52 (inactive) | 1.45 (inactive) | 2.93 | -0.828 (inactive) | 0.0875 | -0.201 | 0.497 | 0.0182
3 | COC(=O)[C@@]1(Cc2ccc(F)cc2)[C@H]2c3cc(C(=O)N4CCCC4)n(CCc4ccc(OC)c(Br)c4)c3C[C@H]2CN1C(=O)c1ccccc1 | 1.4 | 0.0318 (inactive) | 1.53 (inactive) | 2.31 (inactive) | 3.52 | -0.224 (inactive) | 0.436 | -0.0473 | 1.03 | 0.324
4 | C=CCOC(=O)[C@@H]1[C@H]2C(=O)O[C@H](c3ccccc3)[C@H](c3ccccc3)N2[C@H](c2ccc(OCCOC(=O)[C@H]3C[C@H]4C(=O)N[C@@H](CCCC[N+](C)(C)C)C(=O)N4[C@H]3c3cccc(OCCO)c3)cc2)[C@@]12C(=O)Nc1ccc(I)cc12 | 1.59 | 0.904 (inactive) | 1.04 (inactive) | 4.48 (inactive) | 2.34 | 0.254 (inactive) | 0.0631 | 1.45 | 1.13 | 0.0527
5 | C=CC[C@@]1(C(=O)NCCN2CCOCC2)N=C(c2ccc(OCCCO)cc2)O[C@@H]1c1ccccc1CN=[N+]=[N-] | 1.56 | -1.46 (inactive) | -1.18 (inactive) | -0.548 (inactive) | 3.02 | 0.0499 (inactive) | 0.149 | -0.0392 | 0.19 | -0.0735
6 | O=C1OCC=C[C@H]2OC34C=CCN(c5ccc(Cl)cc5)C(=O)[C@H]3N(CCCO)C(=O)[C@@H]4[C@@H]12 (stereo not given in full) | 0.631 | 0.0783 (inactive) | -0.252 (inactive) | 0.0814 (inactive) | 2.56 | 1.3 (inactive) | -0.0783 | -0.996 | -0.478 | -0.28
7 | CC(=O)n1cc(C(O)C2C=CC3C(=O)N(c4ccccc4)C(=O)C3N2Nc2ccc(C#N)cc2)c2ccccc21 (stereo not given) | 1.33 | -0.589 (inactive) | 1.09 (inactive) | 1.85 (inactive) | 3.4 | -0.795 (inactive) | 0.401 | -0.244 | 0.48 | -0.0804
8 | O=C(NCCN1CCOCC1)[C@@H]1c2ccccc2C(=O)N(Cc2cc(F)cc(C(F)(F)F)c2)[C@H]1c1ccc(CO)cc1 | 1.54 | -0.718 (inactive) | -0.447 (inactive) | -0.405 (inactive) | 3.05 | -0.356 (inactive) | -0.22 | 0.935 | 0.58 | -0.149
9 | COCCCNC(=O)[C@]1(Cc2ccccc2N=[N+]=[N-])N=C(c2ccc(OCCCO)cc2)O[C@@H]1c1ccccc1CN=[N+]=[N-] | 1.51 | -1.24 (inactive) | -0.365 (inactive) | 4.94 (inactive) | 3.18 | 1.01 (inactive) | 0.465 | 0.579 | 1.09 | 0.606
10 | [N-]=[N+]=NCc1ccccc1[C@H]1OC(c2ccc(OCCCO)cc2)=N[C@@]1(Cc1ccccc1)C(=O)NCC(O)CO (stereo not given in full) | 1.25 | -0.286 (inactive) | 0.669 (inactive) | -1.22 (inactive) | 3.5 | 0.203 (inactive) | 0.102 | -0.116 | -0.046 | 0.0073
11 | O=C1O[C@@H](c2ccccc2)[C@@H](c2ccccc2)N2[C@@H](c3ccc(O)cc3)[C@]3(C(=O)Nc4ccc(C#CCCO)cc43)[C@@H](C(=O)O)[C@H]12 | 1.57 | 0.414 (inactive) | -0.571 (inactive) | -0.265 (inactive) | 2.79 | 0.7 (inactive) | 1.55 | -0.222 | 0.314 | 1.07
12 | CCCC[C@H]1OB(O)C[C@H]2C1=C(C)Cn1c(=O)n(-c3ccccc3)c(=O)n12 | 0.414 | 0.585 (inactive) | 1.19 (inactive) | 0.261 (inactive) | 0.262 | -0.314 (inactive) | -0.119 | 0.688 | 0.37 | -0.113
13 | COc1ccc([Si](C)(C)[C@@H]2[C@@H](CCO)O[C@]3(C(=O)N(Cc4cccc(N(C=O)c5ccccc5)c4)c4ccccc43)[C@H]2C)cc1 | 1.12 | 1.35 (inactive) | 0.946 (inactive) | 9.98 (active) | 0.745 | 1.03 (inactive) | -0.0719 | 0.145 | 0.258 | -0.201
